Screening results from PubChem.
A selection: hits, their analogues and other compounds. The true share with any hit is near 2.9%.
B2AR arrestin: qHTS assay of beta-arrestin-biased ligands of beta2-adrenergic receptor; Beta-2 adrenergic receptor (Homo sapiens), P07550; beta-arrestin recruitment to beta2AR, cell-based reporter; Potency, µM (highest dose often 46.1 µM), for the others: at the highest dose activation, actives largely listed as activators; 0.02% of 330,000 active; AID 492947, 2010; active means well fitted activation curve with a large enough effect; inconclusive means small, poorly fitted or top-dose-only effect;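 further: potency means the concentration at half of the fitted maximal effect; 0% = DMSO controls and full agonism = EC100 isoproterenol or metaproterenol; nearly all actives have a fitted effect of over 65% in size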
TSHR antag: Antagonists of the Thyroid Stimulating Hormone Receptor: HTS campaign. Thyrotropin receptor (Homo sapiens), P16473. TSHR-expressing cells, TSH-stimulated cAMP HTRF, 2 h; active compounds read low. activity change, negative = inhibition, % at 11.5 µM. 0.2% of 330,000 active;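 active means activity change below a set negative limit, meaning inhibition stronger than a set level, cut at about -70% in these data; inconclusive means activity change between two set negative limits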; further: on the % scale 0 is the no-effect control and ±100 the full control effect
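TSHR-expressing cells were treated with compounds, then stimulated with TSH at EC80 (4nM final) for 2 hours at 37 deg C. Cellular cAMP was measured by HTRF competition between lysate cAMP and cAMP-d2 for a cryptate-labelled anti-cAMP antibody.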
D3 antag: qHTS of D3 Dopamine Receptor Antagonist: qHTS; D3R cells, DiscoveRx beta-arrestin luminescence, antagonist mode; active compounds read low; D(3) dopamine receptor (Homo sapiens), P35462; 2.5% of 360,000 active; max response, negative = inhibition, %; AID 652054, 2013; in the data active means max response below about -50%; inconclusive means no clear call, values can overlap the other calls; further: on the % scale 0 is the no-effect control and ±100 the full control effect
Target sequence (P35462 whole entry, looked up): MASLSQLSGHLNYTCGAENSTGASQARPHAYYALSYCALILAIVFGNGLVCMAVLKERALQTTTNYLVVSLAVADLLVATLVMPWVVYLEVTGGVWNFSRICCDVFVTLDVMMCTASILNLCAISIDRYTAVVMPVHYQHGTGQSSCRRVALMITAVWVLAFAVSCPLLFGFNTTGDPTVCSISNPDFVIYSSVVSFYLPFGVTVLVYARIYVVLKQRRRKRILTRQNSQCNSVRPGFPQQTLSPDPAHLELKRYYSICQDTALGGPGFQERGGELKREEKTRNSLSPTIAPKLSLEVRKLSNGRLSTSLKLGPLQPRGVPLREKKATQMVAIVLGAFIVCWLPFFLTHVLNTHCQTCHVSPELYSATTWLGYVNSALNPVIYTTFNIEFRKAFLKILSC
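Cells plated overnight at 1500 cells/well, then exposed to library compounds with dopamine controls for 90 minutes at 37 degrees C. DiscoveRx reagent added for 30–60 minutes at room temperature; luminescence read, quantitative HTS format.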
DRD3 agonist: qHTS of D3 Dopamine Receptor Agonist: qHTS. D3R DiscoveRx beta-arrestin cells, luminescence, 90 min. max activation, %. 0.58% of 410,000 active. AID 652048, 2013; in the data active means max activation above about 30%; further: 0% is about no effect
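Cells at 1500/well, incubated overnight, then treated with pinned compounds (dopamine as control) for 90 min at 37 degrees C. DiscoveRx reagent added for 30 - 60 minutes at room temperature; luminescence read.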
The depositor's hits bear a star; ? = inconclusive; / = no result shown.

SMILES	B2AR arrestin	TSHR antag	D3 antag	DRD3 agonist
Cc1ccsc1C(=O)Nc1nnc(-c2ccco2)o1	0.2%	10.6	-65.1*	-3.6
CCN(CC)CCOC(=O)C(c1ccccc1)C1CCCCC1 (centres undefined)	-1.0%	7.6	-88.9*	-83.6
O=C(Nc1cc(Cl)ccc1Cl)C1CC(=O)N(c2ccc(Br)cc2)C1 (centres undefined)	-1.1%	4.2	-54.6*	-10.7
O=C(CCn1c(=O)c2cccn2c2cccnc21)NCc1cccc(Br)c1	/	/	/	-14.2
Cc1cc(C)nc(SCc2ccc(C(=O)NNC(=O)Nc3cccc(Cl)c3)cc2)n1	-1.2%	-4.6	-57.9*	-5.7
COc1ccc(-c2nnc(NC(=O)c3ccc(F)cc3)o2)cc1	-2.2%	-6.8	35.7	1.8
CC(C)C[C@H]1CNC(=O)C(=O)N1CC1CCN(CCc2ccc(-c3ccccc3)cc2)CC1	/	/	-59.8*	-45.0
Cc1cccc(NC(=S)NC2CC3CCC(C2)N3Cc2ccco2)c1 (centres undefined)	0.1%	1.9	?	-29.2
CC(CNCCCn1ccc(NC(=O)OCc2ccccc2)nc1=O)c1ccccc1 (centres undefined)	/	/	-51.1*	-68.8
Cc1c(C(=O)NC2CCN(Cc3ccccc3)C2)oc2ccc(Br)cc12 (centres undefined)	-0.3%	14.5	-58.7*	-19.9
Cc1ccc(-c2nnc(SCC(=O)NC3CCCC3)n2C)cc1	0.0%	-93.8*	5.4	1.2
c1ccc(-c2ccccc2OCCCCN2CCCCC2)cc1	-0.1%	0.5	-71.4*	-38.1
OCC(O)C1OC(c2ccccc2)OC(CO)C1O (centres undefined)	/	/	15.2	30.9*
Cc1ccc(C2=NN(C(=O)CCC(=O)O)C(c3cccc([N+](=O)[O-])c3)C2)cc1 (centres undefined)	-0.8%	13.1	-57.6*	-15.5
COCCN(C(=O)CCC(=O)Nc1nccs1)C(C(=O)NC(C)(C)C)c1ccc(F)cc1 (centres undefined)	-0.8%	-10.6	9.3	7.2
CN1CCN(c2nc(-c3ccccc3)ncc2S(=O)(=O)c2ccccc2)CC1	-0.2%	-4.0	-78.5*	-38.2
CCOC(=O)C1CCCN(C(=O)c2nn(-c3ccc(C)cc3)c(=O)c3c2c2ccccc2n3C)C1 (centres undefined)	/	/	/	-11.1
CCOc1cc(CN2CCN(Cc3ccc(C)o3)C(CCO)C2)ccc1OC (centres undefined)	-0.4%	-20.5	-28.7	0.4
Cc1cccc(C(=O)n2nc(-c3cccnc3)nc2NCc2ccc(F)cc2)c1	/	/	/	-13.5
Cc1ccc2c(=O)c(C(=O)c3cccc(Cl)c3)cn(CC(=O)Nc3ccc4c(c3)OCCO4)c2n1	/	/	/	3.3
CC1CCN(CCCCOc2cccc(C(C)C)c2)CC1	-0.3%	-7.5	-107.7*	-20.1
COc1cccc(Oc2cc(NN3CCCCC3)c([N+](=O)[O-])cc2[N+](=O)[O-])c1OC	-0.5%	-5.4	-64.7*	-14.9
CCCCc1nn2c(=O)cc(COC(=O)c3ccc(NC(=O)CCc4ccccc4)cc3)nc2s1	/	/	/	-4.7
COc1cccc(C(c2nnnn2C2CCCCC2)N2CCN(C/C=C/c3ccccc3)CC2)c1OC (centres undefined)	/	/	-118.4*	-16.7
COc1ccc(C(CNC(=O)C(CCSC)NC(=O)c2ccccc2Cl)N2CCCC2)cc1 (centres undefined)	0.0%	-6.9	-20.4	-8.0
SMILES	B2AR arrestin	TSHR antag	D3 antag	DRD3 agonist
COc1ccc(OCC(=O)NCC(c2ccc(Cl)cc2)N2CCCCC2)cc1 (centres undefined)	/	/	/	-18.0
CC1Sc2ccccc2N(Cc2ccccc2)C1=O (centres undefined)	/	/	12.5	1.9
CCc1ccc(NC(=O)NCC2CCN(Cc3cccc(Cl)c3)CC2)cc1	0.4%	0.8	-52.4*	-3.6
O=C1NC[C@H](Cc2ccccc2)N(CC2CCN(CCc3ccc(-c4ccccc4)cc3)CC2)C1=O	/	/	-78.1*	-46.2
CCN(CC)c1nc(NN)nc(Nc2ccc(C)c(Cl)c2)n1	/	/	-79.4*	-2.6
Cc1nc2c(=O)n(C)c(=O)[nH]c2n1Cc1ccccc1	0.3%	2.9	-61.5*	-2.5
COc1ccc(C)cc1Nc1ccc(C(=O)O)cc1[N+](=O)[O-]	0.3%	-11.1	?	-10.1
Cc1ccc(C(C)C)c(OCCCN2CCc3ccccc3C2)c1	-0.1%	0.5	-84.8*	-20.3
